# Laboratory results taken from ChEMBL document CHEMBL3988442, “University of Dundee, Small-Polar-MMV Screening Library” (2021).
# The whole screen tested about 48,000 compounds, of which about 13,000 (27%) showed an effect of 50% or more. The list shows a part of the results.
# Test system: Wolbachia pipientis
# Assay: Anti-Wolbachia Cell-Based Screen
# Type: functional
# Design: scale not given: in the data most compounds retested in dose-response had high values
# Details: 5 µM
row,Structure (SMILES),Percent Effect [%]
1,COc1cccc(-c2cccc(-c3ccn(CC4COCCO4)n3)c2)n1 (stereo not given),-14.19
2,CNCC[C@H]1CC(C)(C)Oc2ccc(OCC3CC3)cc21,114.8
3,CCC(=O)Nc1ccccc1Sc1nc(Br)nn1C,107.5
4,CC1(C)[C@H](Cc2cc(CN3CCCCC3)on2)C[C@@H]1NC(=O)C1CC1,0.3573
5,Cc1cccc(C(=O)NC(CN2CCCC2=O)c2ccccc2)n1 (stereo not given),-6.295
6,Cc1ccc([C@@H]2CN(C(=O)CCc3cc(Cl)no3)C[C@H]2N(C)C)cc1,-9.949
7,CN(C)C(=O)N1CCOCC2(CCN(c3ccccn3)C2)C1.O=C(O)C(F)(F)F (stereo not given),-12.67
8,CN(C)CC1COCCN1C(=O)c1ccccc1C(=O)c1ccccc1.O=CO (stereo not given),-10.61
9,Cc1cc(C)n(C2CCCN(C(=O)c3cc(C(N)=O)cs3)C2)n1 (stereo not given),143.1
10,CCc1ncc(C(=O)N(CCOC)Cc2nccs2)cn1,-17.92
11,Cc1ccccc1C(C#N)NC(=O)CCCOc1cccnc1 (stereo not given),81.76
12,CC(=O)N1CC[C@H]2C(=O)N(c3ccsc3)CCO[C@H]2C1,-22.82
13,Cc1cccc(C(=O)N2CCCN(Cc3cnn(C)c3)CC2)n1,-11.33
14,CNC(=O)[C@@H](c1ccccc1)N1CCC[C@H]1C(=O)NC1CCCCC1.Cl,13.78
15,CCN1CCN(CCNc2nc3ccc(C)cc3c(=O)n2C)CC1,1.756
16,O=C(CNc1cccc2c1CCCC2)Nc1ccccc1Br,7.656
17,CCn1ncnc1CN1CCc2[nH]cnc2C1c1ccccn1 (stereo not given),-9.23
18,Cc1ccc(CS(=O)(=O)Cc2nc(N)nc(N(C)C)n2)cc1,10.59
19,CS(=O)(=O)N1Cc2ccccc2CC2(CCN(Cc3ccccc3)C2)C1 (stereo not given),126.9
20,CC(C)(C)C(O)CN1CCN(CC(=O)NC2CCOCC2)CC1 (stereo not given),4.367
21,CC(C)c1nn(C)c(N(C)C)c1CNCc1ccnn1C,10.31
22,c1coc(-c2nnc(CN3CCCC3Cn3cncn3)o2)c1 (stereo not given),82.67

row,Structure (SMILES),Percent Effect [%]
1,Cc1cncc(C(=O)N2CCO[C@H]3[C@H](Oc4ccccn4)CC[C@@H]32)c1.O=C(O)C(F)(F)F.O=C(O)C(F)(F)F,-8.484
2,CCC(C)NC(=O)NCc1cc2n(n1)CCCN(C1CCCCC1)C2 (stereo not given),123
3,CC(C)(C)CN1CCC(c2nnc(Cn3ccnc3)n2C2CC2)CC1,-15.12
4,O=C(NCC[S+]([O-])Cc1ccccc1)c1ccc2[nH]c(=O)[nH]c2c1 (stereo not given),105
5,Cc1c[nH]c(CN2CCOC(c3ccc(Cl)cc3)C2)c(C)c1=O (stereo not given),100.9
6,COc1cccc(N2CCN(C(=O)CO)CC2=O)c1,5.099
7,CC(C)c1nc2cc(NC(=O)Cn3ccccc3=O)ccc2o1,6.336
8,CCn1ccnc1C1CCN(c2ncnc3ccsc23)CC1,-4.66
9,CC(C)(C)c1noc(CCCC(=O)N2CCCC(c3ccn[nH]3)C2)n1 (stereo not given),-11.26
10,CCCC(=O)NCc1cccc(C(=O)OC)c1,-9.94
11,COc1ccc2nnc(CCC(=O)Nc3nc(C)c(C)s3)n2n1,119
12,Cc1ccc(-c2nc(CN(C)C3CCS(=O)(=O)C3)cs2)o1 (stereo not given),-14.87
13,Cn1cccc1C(=O)N1C[C@@H]2CCN(c3cccnc3)C[C@@H]2C1.O=C(O)C(F)(F)F,-18.75
14,CCCOC1CCCN(c2nc(CC)nc3c2cnn3C)C1 (stereo not given),107.1
15,Cc1cc(C(=O)N(C)Cc2ccoc2)c(NC(=O)C(C)(C)C)s1,-2.438
16,O=C([C@H]1COC[C@H]2CN(C3CCCC3)C[C@H]21)N1CCOCC1,-18.92
17,COCC1CCN(C(=O)c2cccc(S(=O)(=O)NCC3(C)COC3)c2)C1 (stereo not given),-10.59
18,Cc1nonc1C1CCCN1CCC(=O)N1CCc2ccccc2C1 (stereo not given),3.529
19,COc1cc(CNc2nncs2)cc(OC)c1OC,-2.056
20,CN(C)c1nc(N)nc(CN2CCC(c3nc4ccccc4o3)CC2)n1,-47.21
21,Cc1cnn(C2CCCN(C(=O)c3ccc(NC4CC4)nc3)C2)c1 (stereo not given),77.38
22,Cc1ccc2[nH]c(-c3cn(C4CCNCC4)nn3)nc2c1C,9.5

row,Structure (SMILES),Percent Effect [%]
1,COc1ccc(OC)c(CN2CCC(c3cc(O)nc(C)n3)C2)c1 (stereo not given),99.72
2,NC(=O)[C@@H]1Cc2ccccc2CN1CCc1cccs1,-22.09
3,Cn1c(CCNC(=O)C2CCCN(C3CCOCC3)C2)n[nH]c1=O (stereo not given),-0.6939
4,CN(C)c1ccc(C(=O)N2CCN(Cc3cscn3)CC2)cn1,116
5,CN1CCC2(CCN(c3ncc(F)cn3)CC2)C1=O.O=C(O)C(F)(F)F,5.555
6,O=S1(=O)CCC(n2cc(CNc3ccccc3Br)cn2)C1 (stereo not given),3.444
7,CCc1ccc(CN2CCN(c3ccc(Cl)nn3)CC2)nc1,-1.382
8,CNC(=O)NC(=O)C(C)N1CCN(C2CCCC2)CC1 (stereo not given),-18
9,COc1ncc(C(=O)NCc2ccc(Br)cc2)cn1,4.726
10,CC(NCc1ccco1)c1nnc2n1CCCC2 (stereo not given),-19.1
11,CN(C)C(=O)Cc1nc(CN2CCCC2Cn2cccn2)cs1 (stereo not given),-60.87
12,CC(=O)N1CCN(c2cc(-c3ccccc3)nc3c(C)c(C)nn23)CC1,-0.0371
13,O=C(c1cccnc1)N1CC(S(=O)(=O)c2ccc(Cl)cc2)C1,139.6
14,Cc1nc(O)cc(CCNC(=O)c2ccc(CN3CCCCC3)cc2)n1,2.411
15,O=C([C@@H]1Cc2[nH]cnc2CN1CC1CC1)N1CCCC1,2.393
16,COC(=O)c1cccc(C2CNCCN2C)c1 (stereo not given),77.97
17,CCN(CC)C(=O)CCNC(=O)N(C)Cc1ccc(SC)c(OC)c1,28.83
18,CCN(Cc1cccc(F)c1)c1ccc2nnnn2n1,20.24
19,Cc1c2nnn(CC(=O)N(C)C)c(=O)c2nn1C,15.44
20,O=C(C1CCOC1)N1CCN(CCn2cccn2)c2ncccc2C1.O=C(O)C(F)(F)F (stereo not given),122
21,Cc1nc(CN2C[C@@H](NC(=O)C3CCC3)[C@H]3COC[C@H]32)cs1.O=C(O)C(F)(F)F,-15.38
22,CN(C)S(=O)(=O)N1CCN(c2nccc(C(F)(F)F)n2)CC1,-20.82

row,Structure (SMILES),Percent Effect [%]
1,O=C(CC1COCCN1)NCCc1nc(-c2ccccn2)no1 (stereo not given),-14.35
2,CC(C)CN1CCCn2nc(CNC(=O)Cc3cccc(O)c3)cc2C1,6.027
3,COCCS(=O)(=O)N(Cc1ccsc1)c1ccccc1,-9.25
4,Cc1cccc(CN2CCC3(CCCN(C(=O)N(C)C)C3)C2=O)n1.O=C(O)C(F)(F)F (stereo not given),-4.614
5,Cc1nc(C(C)NC(=O)NCc2nccn2CC(C)C)cs1 (stereo not given),-2.713
6,O=C(NCC1CCOC1)c1cc(-c2cccc(Cl)c2)[nH]n1 (stereo not given),-2.907
7,CCn1ccnc1CN1CCN(CC(O)Cn2cccn2)CC1 (stereo not given),-2.692
8,O=C(Cn1cccn1)NCC1CCCN(Cc2ccccc2)C1 (stereo not given),8.029
9,CC(C)c1n[nH]c(C(=O)Nc2ccncc2)c1Br,-16.38
10,CCn1cc(S(=O)(=O)N2CCC(C)Sc3ccccc32)cn1 (stereo not given),-6.533
11,Cc1cncc(C2CCN(Cc3ccsc3)CC2)n1,117.4
12,Cn1c(C(F)(F)F)nn(CCNC(=O)c2cnc3ccccc3n2)c1=O,1.982
13,CNCCCNc1nc(C2CCCC2)nc2c1cnn2C,-5.607
14,O=C1C(NCc2nnc3n2CCCC3)CCCN1c1cccc(F)c1 (stereo not given),-1.768
15,Cc1occc1C(=O)N1CCOC2(CCCC2)C1,0.5411
16,CNC(=O)c1cc(-c2ccccc2OC)[nH]n1,118.3
17,Cc1cc(C2CCCN2C(=O)NCc2cccnc2OC(C)C)on1 (stereo not given),10.48
18,CN1CCC/C1=N\S(=O)(=O)c1ccc(NC(=O)c2ccc(Cl)s2)cc1,40.68
19,CCn1nc(C(=O)N2CCNCC2C(=O)Nc2ccc(C)nc2)cc1C (stereo not given),-9.898
20,O=S(=O)(N1CCN(CC2CC2)CC1)N1CCCC1c1ccco1 (stereo not given),8.161
21,CC(C)SCCNC(=O)c1cccc2ccnn12,5.28
22,Cc1cc(C(=O)N2CCC3(CC2)C(=O)N(C)CCN3CC(C)C)c(C)o1.O=C(O)C(F)(F)F,105.2

row,Structure (SMILES),Percent Effect [%]
1,COCCN(Cc1ccncc1)C(=O)C1COc2ccccc2C1 (stereo not given),-25.57
2,CC(Sc1nnc(C2CC2)n1CC(N)=O)c1ccc(Cl)cc1 (stereo not given),0.3539
3,Cc1cnn(CC2CCCCN2c2ncnc3ccccc23)c1 (stereo not given),-9.464
4,Cc1nc(CN(C)C2CCN(Cc3ccc4c(c3)CCC4)C2)no1 (stereo not given),94.75
5,O=C(c1cccnc1O)N1CCOC(Cc2cccc(C(F)(F)F)c2)C1 (stereo not given),16.06
6,CC(O)CN(CC(=O)NC1CCCCC1)c1ccccc1 (stereo not given),-11.54
7,Cc1csc(C2CCCCN2C(=O)c2cc(C3CC3)[nH]n2)n1 (stereo not given),105.1
8,O=C(O)C(F)(F)F.O=C(O)C(F)(F)F.O=C1N(Cc2cccnc2)CCC12CCCN(c1ncccn1)C2 (stereo not given),94.5
9,CC(C)Nc1ncnc2c1CCN(C(=O)NCc1cccnc1)CC2.O=C(O)C(F)(F)F,-1.871
10,CNC(=O)C1(c2cnccn2)CCCN1C(=O)c1c(F)cccc1F (stereo not given),94.23
11,CN1CCC2(COCCN(Cc3ccc4c(c3)OCO4)C2)C1.O=C(O)C(F)(F)F.O=C(O)C(F)(F)F (stereo not given),-6.126
12,CC(C)c1nccc(CN(C)Cc2cnn(-c3ccccc3)c2)n1,112.3
13,Cc1nn(C)c(N2CCOCC2)c1CNCC1CCN(C2CC2)C1 (stereo not given),-9.16
14,c1cncc(OCCCNC2COc3ccccc3C2)c1 (stereo not given),107.3
15,CN(CC(=O)NC1CCOCC1)C1CCCN(c2cccnn2)C1 (stereo not given),137.1
16,Cc1nn(C)c(Cl)c1C1CCCN1Cc1nc(-c2ccco2)no1 (stereo not given),77.16
17,COc1cccc(CN2CCN(Cc3ccc4nonc4c3)CC2=O)c1,-14.94
18,CCOc1ccc(C2CC(=O)Nc3c2c(=O)nc2sccn32)cc1 (stereo not given),17.16
19,C=Cn1ncc(CN2C[C@@H]3CCCN3C[C@H]2CCSC)c1C,-0.7089
20,Oc1cccc(CNCCC2CCCO2)c1 (stereo not given),17.11
21,CC(=O)N1CCC2(CC1)c1ncc(-c3ccccc3)n1CCN2C,98.56
22,Cc1[nH]ncc1C(=O)N1CCCC(c2cc(C(F)(F)F)[nH]n2)C1 (stereo not given),-5.603
